Pf growth 48h: inhibits P. falciparum growth in the first generation, 48 h | P. falciparum luciferase growth in erythrocytes, 48 h | Potency, µM (top dose mostly 28.7 µM), for the others: at the highest dose activity change, negative = inhibition, actives largely listed as inhibitors | 5.9% of 310,000 active
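Growth was read as firefly luciferase luminescence after a 48 h, 37 C, 5% CO2 exposure of compounds to reporter-bearing P. falciparum cultures (0.1% parasitemia, 2% hematocrit final) in Albumax-supplemented RPMI 1640.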
HCV inhibitor: inhibitors of hepatitis C virus infection. Huh7.5.1 HCVcc-Cre infection, luciferase reporter, 44 h. 3.4% of 340,000 active. AID 651820. Potency, µM (series often up to 41.8 µM), for the others: top-dose activity change, negative = inhibition, usual class: inhibitors
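Infectious HCV cell culture screen: compound-treated cells (1,000/well, pre-plated 4 h) are infected with HCVcc-Cre at roughly 0.5 moi and grown 44 h. Infection is quantified by luciferase signal after 15 min substrate incubation at room temperature.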
Pf growth 96h: inhibits malaria parasite growth, 96 h; P. falciparum luciferase reporter growth, 96 h; 6.9% of 320,000 active; AID 504834; Potency, µM (doses to about 28.7 µM), without a hit: at the top dose activity change, negative = inhibition, actives largely listed as inhibitors
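Erythrocytes infected with luciferase-expressing P. falciparum were dispensed at 2% hematocrit and 0.05% parasitemia (final), then incubated with compounds 96 hours at 37 C in 5% CO2. Luminescence after detection reagent addition reported growth.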
AMA1-RON2 inh: inhibitors of Plasmodium falciparum AMA1-RON2 interaction | AlphaScreen AMA1-biotinylated RON2 peptide binding | Potency, µM (top dose mostly 58.2 µM), inactives show top-dose activity change, negative = inhibition, hits mostly inhibitors | 0.2% of 360,000 active | AID 720542;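 further: 0% = vehicle wells and -100% = peptide control; nearly all actives have a fitted effect of over 45% in size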
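AMA1 (3D7) with his tag at 25 nM final met compounds first, then biotinylated RON2 peptide at 25 nM; detection used donor plus acceptor beads, 10 µg/mL apiece, read by AlphaScreen after 30 min at room temperature.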
Active calls of the source: *; ? = inconclusive; . = no result shown; [ ] = remark or other dose. An excerpt weighted towards active compounds, which were near 11% of everything screened. The call rests on the fitted dose curve; in most records, active means well fitted curve in the direction sought with a large enough effect; inconclusive means small, poorly fitted or top-dose-only effect, or another doubt; inactive means no such curve, though single readings can be large; an effect the other way counts as inactive or inconclusive. Unless noted, on the % scale 0 is the no-effect control and ±100 the full control effect; potency means the concentration at half of the fitted maximal effect.

SMILES	Pf growth 48h	HCV inhibitor	Pf growth 96h	AMA1-RON2 inh
O=C(NC1CC1)c1ccc(NC(=O)C2CCC2)cc1	.	?	.	3%
Cc1ccc(C)c2[nH]c(=O)c(CN(Cc3cccs3)C(=S)NCc3ccco3)cc12	10µM*	-7%	28%	-3%
CCCC(c1nnnn1Cc1ccc(OC)cc1)N1CCN(c2ccccc2OC)CC1 (stereo unspecified)	10µM*	?	.	-15%
Cc1ccc(Cn2nc(C)c(NC(=O)C3(C)CC3(Br)Br)c2C)cc1 (stereo unspecified)	-30%	-1%	?	-16%
COc1ccc(-c2cn3c(C)c(C(=O)Nc4ccncc4)sc3n2)cc1	.	4.5µM*	?	4%
Fc1ccccc1CSc1ccc(-c2ccco2)nn1	248%	-16%	180%	-15%
CCCCn1c(CN(Cc2ccccc2)Cc2ccccc2)nc2c1c(=O)n(C)c(=O)n2C	.	11%	.	-9%
CCOC(=O)c1c(C)c(C)n(Cc2ccc(OC)c(OC)c2)c1C	8.3µM*	?	?	-13%
CN(c1ccc(OCC(=O)Nc2nc3ccccc3s2)cc1)S(=O)(=O)c1ccccc1	?	?	5.2µM*	6%
COc1ccc2c(c1)[nH]c1c(=O)n(CCN(C)C)cnc12	30%	9%	.	-6%
COc1ccc(C2CC(c3ccccc3)=NN2C(=O)COC(=O)C2(C)CC2(Cl)Cl)cc1 (stereo unspecified)	?	?	9.3µM*	-18%
O=C(CSc1nc2ccccc2[nH]1)NCc1ccc2c(c1)OCO2	16%	-2%	4.1µM*	-15%
O=C(O)CSc1ccc(NC(=O)Nc2ccccc2F)cc1	132%	7%	116%	13%
CSc1nc(C(=O)N2CCc3c([nH]c4ccccc34)C2c2ccccn2)cs1 (stereo unspecified)	0%	-5%	18%	-18%
COC(=O)[C@]1(Cc2ccccc2)N[C@H](c2ccc(-c3cccc(Cl)c3)cc2)[C@@H]2C(=O)N(C)C(=O)[C@@H]21	13µM*	?	5.2µM*	-17%
CCC(=O)NC(=S)Nc1ccc(S(=O)(=O)NC2CCCCC2)cc1	-3%	16%	?	-3%
O=C(CCS(=O)(=O)c1ccccc1)Nc1nc2c(s1)COc1ccccc1-2	.	-1%	?	56%
Cc1cc(NS(=O)(=O)c2ccc(NC(=O)CCCOc3ccccc3C)cc2)no1	14%	7%	54%	2%
CCOC(CNC(=O)c1cc2c(=O)n(CC)c3ccccc3c2s1)OCC	3%[0.00184 µM]	?	37%	5%
COc1ccc(/C=N\NC(=O)c2ccc([N+](=O)[O-])cc2)cc1COc1c(F)c(F)cc(F)c1F	?	1.6µM*	?	57%
COc1cc(N2CN=c3s/c(=C\c4ccccn4)c(=O)n3C2)cc(OC)c1OC	0%	-1%	4%	-4%
COc1ccc(C(=O)N/C(=C/c2cccs2)C(=O)NC(C)(C)C)cc1OC	-16%	-10%	1%	40%
Cc1nc(SCC(=O)Nc2ccc3[nH]c(=O)[nH]c3c2)nc(C)c1C	.	2%	.	-3%
Cc1cc(N=Nc2ccc(C)c(N=Nc3cc(C)c(N)cc3N)c2)c(N)cc1N	84%	-22%	134%	22µM*
CCC(C)(C)NC(=O)C(c1ccc(OC)cc1)N(Cc1cccs1)C(=O)CCC(=O)Nc1cc(C)on1 (stereo unspecified)	10µM*	?	3%	-20%
SMILES	Pf growth 48h	HCV inhibitor	Pf growth 96h	AMA1-RON2 inh
Cc1cccc(-n2ccnc2CN2CCN(C3CCCC3)C(CCO)C2)c1 (stereo unspecified)	-14%	15%	6.6µM*	-2%
Cc1nc(CCNC(=O)C2CCC(=O)N(CCc3cccc(F)c3)C2)sc1C (stereo unspecified)	9%	-1%	15µM*	18%
CCOc1ccc(CCNC(=O)c2nnc(CS(=O)(=O)c3ccccc3)o2)cc1OCC	-17%	-14%	-25%	6%
COC(=O)c1sccc1NC(=O)Nc1ccc(C(C)=O)cc1	51%	1%	259%	-4%
CCc1cccc2c(C(=O)CN3C(=O)N(C)C4(CCCCC4)C3=O)c[nH]c12	?	7.1µM*	-22%	-5%
Cc1nc2cc(C(F)(F)F)ccc2n1C1CCN(CC(=O)NC(C)(C)C)CC1	9.3µM*	-9%	1%	-2%
CCCCCCCCCCCCCCCC(=O)OCC(COP(=O)(O)OCC[N+](C)(C)C)OC(=O)CCCCCCCCCCCCCCC (stereo unspecified)	-4%	.	-11%	.
COc1ccc(C(=O)COC(=O)c2ccc(NC(=O)c3ccccc3)cc2)cc1	21%	10µM*	11%	5%
COc1ccc(CN2CCC(Cc3ccccc3)CC2)cc1OC	?	?	373%	-24%
O=C(COC(=O)c1cc[n+]([O-])cc1)Nc1ccc([N+](=O)[O-])cc1	4%	-23%	32%	3%
Cc1ccc(OCc2cc(C(=O)N3CCC(Oc4cccnc4)CC3)no2)cc1C	5%	4%	?	-8%
COc1ccc(NC(=O)c2ccc(Cl)c(S(=O)(=O)N3CCc4ccccc4C3)c2)cn1	1.9µM*	11µM*	.	-10%
CC1CCN(S(=O)(=O)c2ccc(N/N=C(/C#N)C(N)=O)cc2)CC1	-4%	-1%	?	-2%
Cc1cc([N+](=O)[O-])ccc1NC(=O)COc1nsnc1N1CCOCC1	1.9µM*	?	-26%	-14%
Cc1cccc(NC(=O)c2ccc3c(=O)n4c(nc3c2)CCCCC4)n1	7%	14µM*	58%	14%
CC(C)c1nc(NCCO)c2nnn(Cc3ccccc3)c2n1	-17%	?	15%	3%
Cc1cc(/C=C2\SC(=Nc3ccccc3)NC2=O)c(C)n1-c1ccc(S(N)(=O)=O)cc1	4.1µM*	4.5µM*	?	-1%
COc1ccccc1CNC(=O)COC(=O)c1ccc(C)c(S(=O)(=O)N2CCOCC2)c1	23%	-9%	14%	9%
CC(CCc1ccccc1)NC(=O)C1CCN(S(=O)(=O)N2CCCCC2)CC1 (stereo unspecified)	?	?	1µM*	1%
CC(NC(N)=O)C(=O)Nc1ccc(Cl)c(S(=O)(=O)Nc2ccc(Br)cc2)c1 (stereo unspecified)	6%	9%	-3%	-7%
CC(=O)N1N=C(c2ccccc2)CC1c1ccccc1[N+](=O)[O-] (stereo unspecified)	?	7%	-9%	-3%
Cc1[nH]c2c(C)cccc2c1CCNS(=O)(=O)c1cccc([N+](=O)[O-])c1	-11%	-11%	36%	-2%
CCc1nccn1CCC(=O)N1CCc2c([nH]c3ccccc23)C1CC(C)C (stereo unspecified)	?	-11%	?	-15%
CCc1cc(C(=O)OC)c(NC(=O)c2ccoc2C)s1	?	10µM*	?	-3%
CN1CCN(CCCNC(=O)c2cc3c(-c4ccc(Cl)cc4)nn(C)c3s2)CC1	.	?	?	-10%

Assay outcomes: PubChem, National Center for Advancing Translational Sciences (NCATS)
